Source: PubChem BioAssay
Sampled rows, rich in hits. Any-hit rate of the full collection: about 1.4%.
Bcl-xL primary = Bcl-xL (human) inhibition. Q07817. GST-Bcl-xL / FITC-Bim BH3 peptide fluorescence polarization. inhibition, % at 10.9 µM. 0.7% of 320,000 active. AID 2129;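 active = inhibition above the mean of all tested compounds plus 3 SD, cutoff set per campaign, cut at about 30% in these data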;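 also: 0% = DMSO wells and 100% = unlabeled Bim-BH3 peptide competitor; inhibitors lower millipolarization by displacing the labeled peptide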
Target sequence (Q07817 whole entry, looked up): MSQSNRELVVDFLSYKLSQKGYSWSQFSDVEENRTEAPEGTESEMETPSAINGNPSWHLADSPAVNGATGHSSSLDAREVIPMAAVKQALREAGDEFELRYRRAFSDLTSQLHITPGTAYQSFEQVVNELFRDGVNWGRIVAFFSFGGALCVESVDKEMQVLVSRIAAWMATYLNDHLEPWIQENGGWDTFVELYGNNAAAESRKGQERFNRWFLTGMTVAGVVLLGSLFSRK
GLD-1 TGE inh = GLD-1-TGE RNA interaction inhibition (C. elegans). 0.44% of 320,000 active. purified GLD-1 + fluorescein TGE RNA, fluorescence polarization. inhibition, % at 5.96 µM. AID 2280. Q17339;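 active = percent inhibition above a per-plate cutoff, the plate mean of test compounds plus 3 SD, cut at about 30% in these data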;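 also: 0% = DMSO wells with GLD-1 and probe and 100% = wells lacking GLD-1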
MEX-5 binding = C. elegans MEX-5 TCR-2 RNA binding activity; 0.38% of 300,000 active; AID 1832; Q9XUB2; MEX-5/FITC-TCR2 RNA binding, fluorescence polarization; hits give low values; activity score (negative = inhibition of binding), % at 10 µM;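 active = inhibition past about -25% in most replicates, and total fluorescence under double the plate's negative control median, limit read from the data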;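 also: 0% = DMSO and -100% = 5 µM competing unlabeled TCR2 RNA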
E coli Lon inh = E. coli protease La inhibition | 0.42% of 360,000 active | inhibition, % at 7.94 µM | P0A9M0 | purified E. coli Lon protease, fluorescence polarization; in the data active = inhibition above about 13%, passing the limit was not always enough;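 also: 0% = enzyme with probe and DMSO and 100% = no enzyme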
MCL1-BIM inh = MCL1-BIM-BH3 interaction inhibition (human). Q07820. GST-MCL1 / FITC-Bim-BH3 fluorescence polarization. inhibition, % at 10.9 µM. 0.68% of 320,000 active;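 active = inhibition above the mean inhibition of all tested compounds plus 3 SD, set per campaign, cut at about 40% in these data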;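 also: 0% = DMSO wells and 100% = unlabeled Bim-BH3 peptide control; higher means more loss of mP so more displacement of Bim peptide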
Target sequence (Q07820 whole entry, looked up): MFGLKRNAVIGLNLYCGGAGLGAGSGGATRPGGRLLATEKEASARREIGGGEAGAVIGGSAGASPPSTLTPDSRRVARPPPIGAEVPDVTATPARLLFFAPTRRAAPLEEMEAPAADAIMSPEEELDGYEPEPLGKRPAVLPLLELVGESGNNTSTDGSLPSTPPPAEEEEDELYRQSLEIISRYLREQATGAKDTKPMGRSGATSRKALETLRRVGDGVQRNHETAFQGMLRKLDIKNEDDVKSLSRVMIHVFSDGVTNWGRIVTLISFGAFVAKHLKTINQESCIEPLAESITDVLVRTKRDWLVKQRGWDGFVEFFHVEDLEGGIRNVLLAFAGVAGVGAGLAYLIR
* = called active by the depositor.

For CC(=O)Nc1cc(-c2ccc(C(=O)N3CCOCC3)cc2)cn2c(-c3cccc(C(C)=O)c3)cnc12 the results were E coli Lon inh 1.3.
For CC(=O)Nc1ccc(/C=N/OCC(=O)Nc2ccc(C)cc2)cc1 the results were Bcl-xL primary 9.8, GLD-1 TGE inh 2.8, MEX-5 binding 0.5, E coli Lon inh -4.7 and MCL1-BIM inh 3.9.
COc1ccc(C(=O)c2c(N)sc3c2CCN(C)C3)cc1 was read as Bcl-xL primary 32.9*, GLD-1 TGE inh -2.3, MEX-5 binding -19.9, E coli Lon inh -40.6 and MCL1-BIM inh 31.9.
O=C(C1=NN(c2ccccc2)C2C(=O)N(c3cccc(Cl)c3)C(=O)C12)c1ccccc1 (stereo unspecified) was read as Bcl-xL primary 31.9*, GLD-1 TGE inh 5.2, E coli Lon inh -40.2 and MCL1-BIM inh 13.6.
For CC(=O)N1c2ccc3ccccc3c2C2C=CCC2C1c1ccc(Br)cc1 (stereo unspecified) the results were Bcl-xL primary 37.2*, GLD-1 TGE inh 41.2* and MCL1-BIM inh 31.6.
For COC(=O)c1c(C(=O)OC)c2ccccn2c1C(=O)c1ccccc1 the results were Bcl-xL primary 4.4, GLD-1 TGE inh 6.6, MEX-5 binding 0.1, E coli Lon inh -5.5 and MCL1-BIM inh -7.6.
COc1ccc2c(CN3CCN(c4ccccc4F)CC3)cc(=O)oc2c1 was read as E coli Lon inh -1.7.
CCNC(=O)c1c(N)sc2c1CCCCC2 was read as Bcl-xL primary 38.7*, GLD-1 TGE inh 23.8, MEX-5 binding -7.2 and MCL1-BIM inh 38.5.
Screening CC1(Cc2ccc(Cl)cc2)C(=O)Nc2c(Cl)cccc21 (stereo unspecified) returned E coli Lon inh -5.1.
`Cc1ccc(-n2c(C)nc3c(cnn3-c3ccc(F)cc3)c2=O)cc1C` gave Bcl-xL primary -5.5, GLD-1 TGE inh 4.1, MEX-5 binding 0.3, E coli Lon inh 0.5 and MCL1-BIM inh -0.3.
Screening CC(=O)c1ccc2cccc3c2c1N=CN3C returned Bcl-xL primary 33.3*, GLD-1 TGE inh 13.2, MEX-5 binding -6.2, E coli Lon inh -12.7 and MCL1-BIM inh 27.5.
COc1cccc(NCc2cc3c(C(C)(C)C)nn(-c4ccccc4)c3[nH]c2=O)c1 was read as Bcl-xL primary -0.7, GLD-1 TGE inh 20.1, MEX-5 binding 0.6, E coli Lon inh -1.9 and MCL1-BIM inh -0.1.
`O=C(Nc1nccs1)c1ccc(-c2ccc([N+](=O)[O-])cc2)o1` gave Bcl-xL primary -8.5, GLD-1 TGE inh 1.4, MEX-5 binding -42.5*, E coli Lon inh 5.4 and MCL1-BIM inh -21.5.
Screening O=Cc1ccc2ccc3cccnc3c2n1 returned Bcl-xL primary 5.8, GLD-1 TGE inh 3.3, MEX-5 binding -34.4*, E coli Lon inh 6.8 and MCL1-BIM inh 10.0.
`Cc1ccc(C(=O)NN2C(=O)/C(=C/c3cn(C)c4ccccc34)SC2=S)cc1` gave Bcl-xL primary -43.9, GLD-1 TGE inh -80.4, E coli Lon inh -103.4 and MCL1-BIM inh -93.7.
`NS(=O)(=O)c1c(Sc2ccccc2C(=O)O)ccc2ccccc12` gave Bcl-xL primary 34.8*, GLD-1 TGE inh 11.6, MEX-5 binding -2.0, E coli Lon inh -2.3 and MCL1-BIM inh 45.8*.
`CCCN1C(=O)/C(=C/c2ccc(C)o2)SC1=Nc1ccc(OC)cc1` gave Bcl-xL primary 2.5, GLD-1 TGE inh -3.0, MEX-5 binding -71.6*, E coli Lon inh -12.6 and MCL1-BIM inh 8.0.
For Cc1nnsc1C(=O)N/N=C/c1ccc2ccccc2c1O the results were Bcl-xL primary 74.8*, GLD-1 TGE inh -56.8, MEX-5 binding -2.1, E coli Lon inh -87.7 and MCL1-BIM inh 83.7*.
For Cc1cc(C)n(Cc2ccc(C(=O)N/N=C/c3ccc(-c4ccc([N+](=O)[O-])cc4)o3)o2)n1 the results were Bcl-xL primary 50.3*, GLD-1 TGE inh -4.4, MEX-5 binding -3.4, E coli Lon inh -19.4 and MCL1-BIM inh 43.0*.
For CCOC(=O)c1c(C)[nH]c(O)c1C=Nc1ccc(C(F)(F)F)cc1 the results were Bcl-xL primary -2.2, GLD-1 TGE inh 36.8*, MEX-5 binding -2.7, E coli Lon inh 2.6 and MCL1-BIM inh 7.2.
Screening O=C1CCCN1CCCNS(=O)(=O)c1ccc(Cl)c(C(=O)N2CCOCC2)c1 returned Bcl-xL primary -1.5, GLD-1 TGE inh 6.7, MEX-5 binding 2.1, E coli Lon inh -0.8 and MCL1-BIM inh -1.4.
CSc1sccc1/C=C(/C#N)C(=O)c1ccco1 was read as Bcl-xL primary -0.6, GLD-1 TGE inh -1.8, MEX-5 binding -27.1*, E coli Lon inh 3.0 and MCL1-BIM inh -0.4.
For CC(=O)Oc1cc2c3c(c1)/C(=C1/SC(=S)NC1=O)C(=O)N3C(C)(C)C=C2C the results were Bcl-xL primary 50.2*, GLD-1 TGE inh 9.1, MEX-5 binding 1.4, E coli Lon inh 2.5 and MCL1-BIM inh 9.6.
Screening CCOc1cc(N2CCOCC2)c(OCC)cc1NC(C)C(=O)N1CCN(CC)CC1 (stereo unspecified) returned MEX-5 binding -27.9* and E coli Lon inh -5.0.
Screening CCOC(=O)Cn1cnc2sc(C(=O)OC)c(C)c2c1=O returned Bcl-xL primary 7.3, GLD-1 TGE inh -1.4, MEX-5 binding 3.3, E coli Lon inh -0.3 and MCL1-BIM inh 9.1.
COC(=O)[C@]12CCCCC=C1N(Cc1ccc(Cl)cc1Cl)C(=O)[C@H](CC(=O)NCc1ccc(OC)c(OC)c1)C2 was read as E coli Lon inh -1.7.
CCOc1cc2c(cc1O)C(=NO)CC1C2CCC2(C)C(O)CCC12 (stereo unspecified) was read as E coli Lon inh -7.7.
For O=C1C=CC2(O[C@H](c3ccccc3)[C@@H](c3ccccc3)O2)[C@H](Sc2ccccc2O)C1 the results were E coli Lon inh -19.5.
For COC(=O)c1ccncc1N the results were Bcl-xL primary -2.1, GLD-1 TGE inh 0.3, MEX-5 binding 0.3, E coli Lon inh -14.0 and MCL1-BIM inh -0.6.
